# Assay results from PubChem BioAssay (NCATS).
# Several values for one entry are separate records, joined by “and”; a condition that tells them apart may be missing. Identical values can stand only once. Records with an inconclusive call do not appear. A call without a number means that no potency is given here. Activity calls are given as the source filed them. The call rests on the fitted dose curve; in most records, active means well fitted curve in the direction sought with a large enough effect; inconclusive means small, poorly fitted or top-dose-only effect, or another doubt; inactive means no such curve, though single readings can be large; an effect the other way counts as inactive or inconclusive.
# Assays:
# [1] = test system: Zika virus NS2B-NS3 protease (unlinked complex); experiment: Primary screen GU Rhodamine qHTS for Zika virus inhibitors: Unlinked NS2B-NS3 protease assay (AID 1347159); further: nearly all actives have a fitted effect of over 60% in size
# How it was run: (§1)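 Enzyme 25 nM in Tris-HCl pH 8.0 + 0.01% Tween 20; compounds up to 114 microM, 15 min RT dark; + Rhod110 substrate 1.5 microM; read t0 and 15 min; delta fluorescence → % inhibition → 4-parameter Hill fit.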
# [2] = test system: Zika virus NS2B-NS3 protease (linked construct); experiment: Primary screen NINDS Rhodamine qHTS for Zika virus inhibitors (AID 1347160); further: nearly all actives have a fitted effect of over 55% in size
# How it was run: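 Enzyme (25 nM, linked NS2B-NS3) was preincubated 15 min with compound in 10 mM Tris-HCl pH 8.0, 0.01% Tween 20. Rhodamine110 substrate (1.5 microM) was then added and fluorescence read at start and after 15 min.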
# [3] = qHTS to identify inhibitors of the type 1 interferon - major histocompatibility complex class I in skeletal muscle: primary screen against the NCATS Pharmaceutical Collection (AID 1347407);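 further: luminescence of HiBiT knocked into endogenous HLA-B as interferon-induced MHC class I level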
# How it was run: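 Immortalized human myoblasts (C25cl48) with HiBiT knocked into endogenous HLA-B*08:01 were stimulated with 4.0 ng/ml IFN-beta and treated with compounds ([…] top 46 uM) for 24 hrs at 37 C. HiBiT lytic luminescence read.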
# [4] = Confirmatory screen GU Rhodamine qHTS for Zika virus inhibitors qHTS (AID 1347157); settings: purified enzyme assay, Rhodamine110 substrate fluorescence, 15 min; further: potency means the concentration at half of the fitted maximal effect; nearly all actives have a fitted effect of over 70% in size
# How it was run: as §1
# [5] = ZIKV-mCherry secondary qHTS for Zika virus inhibitors (AID 1347158); further: top concentration of the series differs between compounds
# How it was run: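 Percent infection is the share of Hoechst-identified Vero nuclei with mCherry signal above 450 RFU (3 SD over negative controls). Cells were infected with recombinant ZIKV-mCherry at MOI 1 after compound addition and imaged 48–72 h later.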
# [6] = Confirmatory screen NINDS Rhodamine qHTS for Zika virus inhibitors (AID 1347161); further: nearly all actives have a fitted effect of over 60% in size; further: potency means the concentration at half of the fitted maximal effect
# How it was run: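 qHTS dose-response: 25 nM linked protease, pH 8.0 Tris/Tween buffer, cpd titration, 15 min RT preinc, 1.5 microM Rhod110 peptide, 15 min reaction (~15% conversion), Ex480/Em540; 4-parameter Hill fit.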
# [7] = test system: Zika virus NS2B-NS3 protease (linked); experiment: 384 well plate NINDS AMC confirmatory qHTS for Zika virus inhibitors (AID 1347163); further: potency means the concentration at half of the fitted maximal effect; nearly all actives have a fitted effect of over 50% in size
# How it was run: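 Fluorescence at 355/460 nm was read after 25 minutes of cleavage of 30 microM Ac-VKTGKR-AMC at room temperature, in the dark. Before substrate addition, compounds (up to 1 mM final) sat ~15 minutes with 5, 30 or 60 nM linked protease. Signals were normalized to no-enzyme and no-inhibitor wells.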
# [8] = test system: Zika virus NS2B-NS3 protease (linked construct); experiment: 384 well plate NINDS Rhodamine confirmatory qHTS for Zika virus inhibitors (AID 1347164); further: potency means the concentration at half of the fitted maximal effect; nearly all actives have a fitted effect of over 65% in size
# Description: Description: Assay Submitters (PI): Avindra Nath, Ph.D., National Institute of Neurological Disorders and Stroke (NINDS), Bethesda, MD Radhakrishnan Padmanabhan, Ph.D., Georgetown University (GU), Washington D.C. Zika Virus causes congenital defects, including microcephaly and is associated with Guillain-Barre syndrome, eningoencephalitis and myelitis in infected adult. […] Using a target-based approach, we hope to establish a screening paradigm to uncover novel, cell-active NS2B-NS3 protease (Zika Virus) specific inhibitors from NCATS' collection of small molecules using qHTS. […] Four assay panel was created to identify potential Zika Virus inhibitors. Namely, (1) GU unlinked NS2B-NS3 AMC tagged protease qHTS, (2) GU unlinked NS2B-NS3 Rhodamine tagged protease qHTS, (3) NINDS linked NS2B-NS3 AMC tagged protease qHTS, (4) NINDS linked NS2B-NS3 Rhodamine tagged protease qHTS. Active compounds are validated using a secondary assay in 384 well plate format. Early Translation Branch (ETB) National Center for Advancing Translational Sciences (NCATS), Rockville, MD National Institute of Health (NIH), Bethesda, Maryland
# 384-well NINDS Rhodamine Assay: The protease was diluted to 7.5 nM, 40.9 nM, or 82 nM in assay buffer and dispensed into a 96-well PCR plate (Applied Biosystems); 20 or 22 microL was transferred to a black 384-well assay plate (final protease concentration of 5 nM, 30 nM, or 60 nM, respectively). Compounds (3 microL, 1 microM - 10 mM, DMSO) were diluted and transferred to the assay plate (final concentrations ranged from 100 nM to 1 mM). Compounds were incubated with protease for ~15 minutes. The substrate, Rhodamine 110 (Ac-LKRR-Rd; Genscript), was dissolved in DMSO to a concentration of 6 mM and further diluted into assay buffer to a working concentration of 180 microM, then dispensed into a 384-well preparation plate (Eppendorf). A multichannel repeat pipettor was used to add 3 or 5 microL of substrate to the assay plate to give a final concentration of 10 microM. The plate was incubated in the dark at room temperature. After 25 minutes, the fluorescence intensity (excitation: 485 nm, emission: 538 nm) was measured and normalized to no-enzyme and no-inhibitor controls. Aprotinin39 (VWR) was used as an intraplate control.
# [9] = target: Lysine-specific demethylase 5B (Homo sapiens) (UniProt Q9UGL1); experiment: Optimization screen for KDM5B Histone Demethylases FDH coupled qHTS against the LOPAC library (AID 1347166)
# How it was run: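 KDM5BDeltaAP (200nM final) in 50mM HEPES pH 7.5, 0.01% Tween-20 was preincubated with compound for 10 min at room temperature. A substrate mix of 12.5uM H3K4Me3, 25uM a-ketoglutarate, ascorbate, Fe2+, NAD+ and formaldehyde dehydrogenase was then added. NADH fluorescence (340/450 nm) was read initially and after 30 min.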
# [10] = HepG2 cells viability qHTS for Zika virus inhibitors (AID 1347168)
# How it was run: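 To flag cytotoxic protease inhibitors, viability is measured by ATP-dependent luminescence (CellTiter Glo) after cells attached overnight receive compound for 24 to 48 hours in DMEM with 4% FBS.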
# Sequence of Lysine-specific demethylase 5B (Homo sapiens) (Q9UGL1 whole entry, looked up): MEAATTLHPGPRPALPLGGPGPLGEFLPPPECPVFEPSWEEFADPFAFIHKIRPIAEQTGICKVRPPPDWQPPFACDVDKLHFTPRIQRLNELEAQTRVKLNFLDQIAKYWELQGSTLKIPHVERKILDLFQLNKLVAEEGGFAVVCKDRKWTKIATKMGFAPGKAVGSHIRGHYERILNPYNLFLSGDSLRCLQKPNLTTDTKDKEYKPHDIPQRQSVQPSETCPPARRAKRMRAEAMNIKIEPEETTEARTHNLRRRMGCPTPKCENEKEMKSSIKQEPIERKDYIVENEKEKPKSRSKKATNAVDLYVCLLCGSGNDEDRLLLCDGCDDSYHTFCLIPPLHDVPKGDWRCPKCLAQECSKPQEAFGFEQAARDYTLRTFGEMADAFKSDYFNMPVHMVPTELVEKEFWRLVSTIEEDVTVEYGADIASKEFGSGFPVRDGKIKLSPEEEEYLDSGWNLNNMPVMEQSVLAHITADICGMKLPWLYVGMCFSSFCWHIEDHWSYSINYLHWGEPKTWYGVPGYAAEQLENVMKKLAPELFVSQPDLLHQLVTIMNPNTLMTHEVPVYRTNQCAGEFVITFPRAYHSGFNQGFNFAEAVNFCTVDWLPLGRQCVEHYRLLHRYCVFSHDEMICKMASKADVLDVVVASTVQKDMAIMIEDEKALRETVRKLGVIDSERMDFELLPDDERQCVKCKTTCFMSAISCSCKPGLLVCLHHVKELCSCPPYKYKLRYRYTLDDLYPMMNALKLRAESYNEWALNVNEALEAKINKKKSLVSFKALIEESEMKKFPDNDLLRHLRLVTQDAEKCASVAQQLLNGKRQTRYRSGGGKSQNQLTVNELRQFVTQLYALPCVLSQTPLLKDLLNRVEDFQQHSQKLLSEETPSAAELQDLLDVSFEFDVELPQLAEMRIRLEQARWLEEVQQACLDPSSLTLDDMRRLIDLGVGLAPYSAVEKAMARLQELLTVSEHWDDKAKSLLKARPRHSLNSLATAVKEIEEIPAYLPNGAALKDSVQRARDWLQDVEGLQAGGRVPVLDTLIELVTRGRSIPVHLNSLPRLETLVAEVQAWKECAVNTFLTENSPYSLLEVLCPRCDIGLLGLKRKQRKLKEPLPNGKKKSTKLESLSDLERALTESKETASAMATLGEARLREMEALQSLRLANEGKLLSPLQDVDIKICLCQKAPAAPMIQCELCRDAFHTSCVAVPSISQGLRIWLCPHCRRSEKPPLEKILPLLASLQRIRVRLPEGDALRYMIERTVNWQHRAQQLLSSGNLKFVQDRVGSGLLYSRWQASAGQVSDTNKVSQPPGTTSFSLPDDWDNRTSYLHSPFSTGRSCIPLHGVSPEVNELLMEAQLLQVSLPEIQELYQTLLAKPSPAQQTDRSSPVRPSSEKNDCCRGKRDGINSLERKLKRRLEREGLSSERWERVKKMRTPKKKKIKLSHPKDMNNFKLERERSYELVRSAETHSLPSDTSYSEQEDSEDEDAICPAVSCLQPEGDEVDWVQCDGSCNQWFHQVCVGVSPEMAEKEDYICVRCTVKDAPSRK
smiles,measurement,setting,value
O=C(OC1C[C@H]2CC[C@@H](C1)[N+]21CCCC1)C(O)(c1ccccc1)c1ccccc1 (stereo not given in full),Potency,[1],inactive
same,Potency,[2],inactive
same,Potency,[3],inactive
CC(=O)NC[C@H]1CN(c2ccc(N3CCOCC3)c(F)c2)C(=O)O1,Potency,[1],inactive
same,Potency,[2],inactive
O=c1c(O)c(-c2cc(O)c(O)c(O)c2)oc2cc(O)cc(O)c12,Potency,[4],17.8 µM (active)
same,Potency,[5],inactive
same,Potency,[6],14.1 µM (active)
same,Potency,[7],158 µM (active)
same,Potency,[8],39.8 µM (active)
Cc1c(OCC(F)(F)F)ccnc1CS(=O)c1nc2ccccc2[nH]1 (stereo not given),Potency,[6],inactive
same,outcome,[9],inactive
same,Potency,[10],inactive
same,Potency,[3],inactive
OC(CN1CCN(c2cccc(Cl)c2)CC1)C(c1ccccc1)c1ccccc1 (stereo not given),Potency,[1],inactive
same,Potency,[2],inactive
same,outcome,[9],inactive
Cc1ccc(Nc2nccc(N(C)c3ccc4c(C)n(C)nc4c3)n2)cc1S(N)(=O)=O,Potency,[1],inactive
same,Potency,[2],inactive
CC(C)c1ccc2c(c1)c(SC(C)(C)C)c(CC(C)(C)C(=O)O)n2Cc1ccc(Cl)cc1,Potency,[6],1.56 µM (active)
same,Potency,[7],14.1 µM (active)
same,Potency,[8],14.1 µM (active)
same,outcome,[9],inactive
same,Potency,[10],inactive
CCC1=C(C)CN(C(=O)NCCc2ccc(S(=O)(=O)NC(=O)NC3CCC(C)CC3)cc2)C1=O (stereo not given),Potency,[2],inactive
same,Potency,[3],inactive
CCc1nc(N)nc(N)c1-c1ccc(Cl)cc1,Potency,[6],inactive
CN(C)c1ccc(O)c2c1C[C@H]1C[C@H]3[C@H](N(C)C)C(=O)C(C(N)=O)=C(O)[C@@]3(O)C(=O)C1=C2O,Potency,[6],44.1 µM (active) and 35 µM (active)
same,Potency,[7],141 µM (active)
same,Potency,[8],89.1 µM (active)
same,Potency,[10],inactive
same,Potency,[3],inactive
c1cnc2cc3c(cc2n1)C1CNCC3C1,Potency,[1],inactive
same,Potency,[2],inactive
same,Potency,[3],inactive
